These results are taken from PubChem BioAssay (NCATS).

Results filed as inconclusive are left out. Calls of active or inactive are those of the source. Calls follow the shape of the dose curve; as a rule, active = well fitted inhibition curve with a large enough effect; inconclusive = small, poorly fitted or top-dose-only effect; inactive = flat fitted curve, though single readings scatter.

Holding throughout (experiment): qHTS profiling for inhibitors of Plasmodium falciparum proliferation (AID 504749); also: nearly all actives have a fitted effect of over 60% in size
What all share (conditions): P. falciparum in erythrocytes, SYBR Green DNA, 72 h; series mostly up to 28.7 µM

One assay concerns ECU. In a few lines:
(§1)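 P. falciparum-infected erythrocytes (0.3% parasitemia, 2.5% hematocrit final) were exposed to compounds for 72 h at 37 C in 5% CO2, then lysed with SYBR Green buffer overnight at room temperature; parasite DNA fluorescence was normalized to artemisinin and DMSO controls.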

The next assay concerns FAB9. In a few lines: as §1
In the next assay the test system is HB3. In a few lines: as §1
In the next assay the test system is ICS. The method, boiled down:
as §1

For another assay, the system named is JCK. The method, boiled down: as §1
A further assay relates to N140. The method, boiled down:
as §1

In another assay the test system is P93_24. In a few lines: as §1
The next assay deals with P94_40. In a few lines: as §1
The subject of the next assay is PAD. The method, boiled down:
as §1

A further assay concerns PC15. The method, boiled down: as §1
The next assay deals with PC49. In a few lines: as §1
The subject of another assay is SC27B. The method, boiled down:
as §1

For the next assay, the system named is TAB109. The method, boiled down:
as §1

The test system of the next assay is TAB113. In a few lines: as §1
A further assay relates to DIV14. In a few lines:
as §1

For a further assay, the system named is DIV17. The method, boiled down: as §1
A further assay concerns DIV30. The method, boiled down:
as §1

The subject of the next assay is Dd2. The method, boiled down:
as §1

In the next assay the test system is GB4. In a few lines:
as §1

For the next assay, the system named is PC26. In a few lines: as §1
Potency is read from the fitted curve at half-maximal effect.

Take `CC(C)NC(C)Cc1ccc(I)cc1` (stereo not drawn): the Potency entry in the assay on ECU, in the assay with FAB9, in the assay with HB3, in the assay with ICS, with JCK and in the assay on N140 was “inactive” throughout. The Potency result in the assay on P93_24, in the assay with P94_40, with PAD, in the assay on PC15, in the assay with PC49 and in the assay with SC27B was “inactive” each time. Moreover, the Potency entry with TAB109 and with TAB113 was “inactive” throughout.
On to `COC(=O)[C@@H](N)CCCN=C(N)N[N+](=O)[O-]`, for which the Potency entry with DIV14, in the assay on DIV17, in the assay with DIV30, in the assay on Dd2, with ECU and in the assay on FAB9 was “inactive” throughout. Further, the Potency result with GB4, in the assay with HB3, in the assay on ICS, in the assay on JCK, in the assay with N140 and with P93_24 was “inactive” each time. Further, the Potency result in the assay on P94_40, in the assay with PAD, in the assay on PC15, with PC26, in the assay on PC49 and in the assay on SC27B was “inactive” throughout. Also, the Potency entry in the assay on TAB109 and in the assay on TAB113 was “inactive” throughout.
Regarding `CCCCCCCCCC(CC)c1ccc(S(=O)(=O)O)cc1` (stereo not drawn), the Potency entry in the assay with DIV14, in the assay on DIV17, in the assay with DIV30, in the assay on Dd2, in the assay with ECU and with FAB9 was “inactive” each time. For the same compound, the Potency result with GB4, with HB3, in the assay with ICS, with JCK, in the assay on N140 and with P93_24 was “inactive” in each case. Also, the Potency result in the assay with P94_40, in the assay on PAD, in the assay with PC15, in the assay with PC26, with PC49 and with SC27B was “inactive” each time. In addition, the Potency entry in the assay with TAB109 and in the assay on TAB113 was “inactive” throughout.
Regarding `O=[N+]([O-])c1ccc([As](=O)(O)O)cc1`, the Potency with DIV14 was 10.7 µM (active); in the assay with DIV17, 12 µM (active); in the assay with DIV30, 8.49 µM (active); with Dd2, 3.98 µM (active); in the assay with ECU, 3.55 µM (active); in the assay with GB4, 8.49 µM (active). Besides, the Potency in the assay with HB3 was 12.6 µM (active); with ICS, 8.91 µM (active); with N140, 4.47 µM (active); in the assay on P93_24, 5.01 µM (active); in the assay with P94_40, 7.08 µM (active); in the assay on PAD it was 7.94 µM (active). Besides, the Potency was 13.5 µM (active) in the assay on PC26, 4.47 µM (active) with SC27B, 6.31 µM (active) in the assay on TAB109 and 7.08 µM (active) with TAB113.
As for `NC(=O)CN1CC(O)CC1=O` (stereo not drawn), the Potency result in the assay on DIV14, in the assay with DIV17, with DIV30, in the assay with Dd2, in the assay with ECU and in the assay on FAB9 was “inactive” in each case. Moreover, the Potency entry in the assay on GB4, with HB3, in the assay on ICS, in the assay with JCK, in the assay with N140 and with P93_24 was “inactive” each time. Also, the Potency entry in the assay on P94_40, in the assay with PAD, in the assay on PC15, in the assay on PC26, in the assay on PC49 and in the assay on SC27B was “inactive” throughout. The Potency result in the assay with TAB109 and in the assay with TAB113 was “inactive” each time.
As to `C=CCN1CC[C@]23CCCCC2[C@H]1Cc1ccc(O)cc13` (stereo partly drawn), the Potency entry with DIV14, with DIV17, in the assay on DIV30, with ECU, in the assay on FAB9 and in the assay on HB3 was “inactive” each time. Also, the Potency entry in the assay with ICS, in the assay with JCK, in the assay with N140, in the assay on P93_24, in the assay on P94_40 and with PAD was “inactive” throughout. For the same compound, the Potency result in the assay on PC26, with PC49, in the assay with SC27B, in the assay with TAB109 and in the assay on TAB113 was “inactive” in each case. Also, in the assay with Dd2, the Potency was 11.2 µM (active).
On to `c1ccc(C2(c3ccccc3)CC2C2=NCCN2)cc1` (stereo not drawn), for which the Potency result in the assay on DIV30, in the assay on Dd2, with ECU, in the assay with FAB9, with HB3 and in the assay on JCK was “inactive” each time. In addition, the Potency result in the assay with N140, in the assay on P93_24, in the assay with P94_40, in the assay with PAD, with PC26 and in the assay with PC49 was “inactive” in each case. Also, the Potency entry with SC27B, in the assay with TAB109 and in the assay on TAB113 was “inactive” in each case. The Potency in the assay on PC15 is 5.62 µM (active).
Regarding `C1CCC(NC2CCCCC2)CC1`, the Potency entry in the assay with DIV14, in the assay with DIV17, in the assay on DIV30, in the assay with Dd2, with ECU and in the assay on FAB9 was “inactive” in each case. The Potency entry in the assay with GB4, with HB3, in the assay on ICS, in the assay with JCK, in the assay with N140 and in the assay on P93_24 was “inactive” each time. The Potency result with P94_40, with PAD, in the assay with PC15, in the assay with PC26, with PC49 and in the assay on SC27B was “inactive” in each case. For the same compound, the Potency result with TAB109 and in the assay with TAB113 was “inactive” throughout.
`CC(=O)OCC1=C(C(=O)O)N2C(=O)[C@@H](N)[C@@H]2SC1`: the Potency entry with DIV14, in the assay with DIV17, in the assay on DIV30, in the assay with Dd2, with ECU and with FAB9 was “inactive” each time. Moreover, the Potency entry in the assay on GB4, with HB3, in the assay with ICS, with JCK, in the assay with PC15 and in the assay on PC26 was “inactive” throughout. Besides, the Potency result in the assay with PC49 is “inactive”.
For the compound `NC1=NC(=O)N2CC12` (stereo not drawn), the Potency entry in the assay with DIV14, in the assay on DIV30, in the assay with FAB9, in the assay on JCK, in the assay on N140 and with PC15 was “inactive” each time. In addition, the Potency entry in the assay on PC49, with SC27B and in the assay with TAB113 was “inactive” in each case. The Potency in the assay on ICS is 11.2 µM (active).
As to `CC(=O)[O][Hg][c]1ccccc1`, the Potency with DIV14 is 4.78 µM (active); in the assay with DIV17, 4.26 µM (active); in the assay on Dd2, 0.126 µM (active); in the assay on ECU it was 10 µM (active); with FAB9, 3.98 µM (active); in the assay on GB4, 4.26 µM (active). Besides, the Potency in the assay on HB3 was 6.31 µM (active); with ICS, 3.55 µM (active); with JCK, 3.98 µM (active); with N140, 3.55 µM (active); in the assay on P93_24 it was 5.01 µM (active); in the assay on P94_40, 3.55 µM (active). Moreover, the Potency in the assay on PAD was 6.31 µM (active); with PC15 it was 3.55 µM (active); in the assay with PC26, 6.75 µM (active); in the assay on PC49 it was 2 µM (active); in the assay with SC27B it was 4.47 µM (active); in the assay with TAB109, 4.47 µM (active). The Potency with TAB113 is 7.08 µM (active).
Turning to `CN[C@@H]1C[C@@H](c2ccc(Cl)c(Cl)c2)c2ccccc21`, the Potency in the assay on DIV14 was 5.36 µM (active); in the assay with DIV17 it was 7.57 µM (active); in the assay with Dd2 it was 10 µM (active); in the assay on ICS it was 10 µM (active). The Potency entry in the assay on FAB9, in the assay on JCK and in the assay on TAB113 was “inactive” each time.
